From PubChem
Most compounds without a hit are left out; they make up all but 17% or so of the library.
TDP1 block = qHTS Assay for Inhibitors of Tyrosyl-DNA Phosphodiesterase (TDP1). Tyrosyl-DNA phosphodiesterase 1 (Homo sapiens), Q9NUW8. recombinant TDP1, AlphaScreen DNA substrate cleavage. Potency, µM (highest dose often 130 µM), for inactives: at the highest dose activity change, negative = inhibition, actives largely listed as inhibitors. 0.28% of 350,000 active; note: % is set by controls: 0 for no effect and ±100 for the full control effect; nearly all actives have a fitted effect of over 40% in size
Target sequence (Q9NUW8 whole entry, looked up): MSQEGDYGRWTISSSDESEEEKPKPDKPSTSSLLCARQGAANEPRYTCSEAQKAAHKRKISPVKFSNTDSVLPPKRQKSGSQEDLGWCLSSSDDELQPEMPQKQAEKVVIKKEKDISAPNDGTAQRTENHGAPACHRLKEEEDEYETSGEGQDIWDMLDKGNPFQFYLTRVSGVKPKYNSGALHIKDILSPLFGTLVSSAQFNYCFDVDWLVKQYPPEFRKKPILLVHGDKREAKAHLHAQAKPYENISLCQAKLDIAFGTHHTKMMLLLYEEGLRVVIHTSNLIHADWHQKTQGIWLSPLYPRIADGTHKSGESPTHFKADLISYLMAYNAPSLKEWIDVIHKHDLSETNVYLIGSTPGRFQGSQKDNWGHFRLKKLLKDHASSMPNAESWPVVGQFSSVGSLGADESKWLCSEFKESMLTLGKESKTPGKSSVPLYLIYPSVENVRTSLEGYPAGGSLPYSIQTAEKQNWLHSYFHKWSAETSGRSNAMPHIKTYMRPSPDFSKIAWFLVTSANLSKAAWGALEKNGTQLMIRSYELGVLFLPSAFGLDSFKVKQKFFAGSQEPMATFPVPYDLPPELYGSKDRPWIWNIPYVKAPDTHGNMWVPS
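Recombinant human Tdp1 (E. coli-expressed, 1 nM final) preincubated with compounds 15 min at room temperature, then 5'-biotin/3'-phosphotyrosine-FITC DNA substrate (15 nM final) added for 5 min. AlphaScreen beads (10 ug/ml final) added 10 min; cleavage lowers signal.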
DT40 TDP1 no CPT = qHTS for Inhibitors of human tyrosyl-DNA phosphodiesterase 1 (TDP1): qHTS in cells in absence of CPT. Potency, µM (series often up to 46.2 µM), for the others: at the top dose activity change, negative = growth inhibition, most hits filed as inhibitors. DT40 Tdp1-/- hTDP1 cells, no CPT, ATP luminescence, 48 h. 15% of 420,000 active; note: % is set by controls: 0 for no effect and ±100 for the full control effect; nearly all actives have a fitted effect of over 55% in size
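Camptothecin absent (DMSO only). Human TDP1-complemented DT40 knockout cells, 400 cells/well, 37 °C for minimum 48 hr; ATP measured via CellTiter-Glo, 30 min dark incubation, luminescence.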
ClpP mod = qHTS Assay for Activators of ClpP. Potency, µM (doses to about 57.5 µM), without a hit: at the highest dose activity change, negative = active. 1.9% of 340,000 active. purified B. subtilis ClpP, FRET peptide cleavage, 20 min. AID 651965, 2013; active = well fitted falling curve with a large enough effect; inconclusive = small, poorly fitted or top-dose-only effect; inactive = no such curve, though single readings can be large or run the other way; note: the source files actives as falling curves though it sought activators and does not explain the sign; nearly all actives have a fitted effect of over 65% in size
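Purified B. subtilis ClpP, 10 microg/mL final in Tris/HCl pH8 with KCl, BSA, glycerol and Tween-20, cleaved an Abz/nitrotyrosine-quenched decapeptide. Fluorescence (ex 320, em 430) was read at 0 and 20 min at room temperature. Delta was normalized to 5.8 microM ADEP and DMSO/no-enzyme controls.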
DT40 TDP1 CPT = qHTS for Inhibitors of human tyrosyl-DNA phosphodiesterase 1 (TDP1): qHTS in cells in presence of CPT; chicken DT40 Tdp1-/-;hTDP1 cells + 20 nM CPT, ATP luminescence, 48 h; Potency, µM (top dose mostly 46.2 µM), for inactives: at the highest dose activity change, negative = growth inhibition, usual class: inhibitors; 12% of 420,000 active; AID 686979, 2013; note: % is set by controls: 0 for no effect and ±100 for the full control effect; nearly all actives have a fitted effect of over 55% in size
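Chicken DT40 Tdp1-/- cells stably complemented with human TDP1 were seeded at 400 cells/well in medium containing 20 nM camptothecin, exposed to pin-transferred compounds, and grown at 37 °C for at least 48 hr. Viability was read as ATP luminescence.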
An asterisk follows results filed as active; ? = inconclusive; . = not tested or not shown; [ ] = dose if it differs, or a comment. Unless noted, calls come from the whole dose curve; as a rule, active = well fitted curve in the direction sought with a large enough effect; inconclusive = small, poorly fitted or top-dose-only effect, or another doubt; inactive = no such curve, though single readings can be large; an effect the other way counts as inactive or inconclusive. Potency is the fitted concentration of half-maximal effect.

SMILES	TDP1 block	DT40 TDP1 no CPT	ClpP mod	DT40 TDP1 CPT
O=C(O)c1ccc(S(=O)(=O)N[C@H](Cc2ccc(O)cc2)C(=O)O)cc1	-7%	.	.	.
CC(C)S(=O)(=O)c1csc(NC(=O)Nc2ccc(Cl)cc2)c1	0%	12µM*	.	7.3µM*
COc1ccc(-n2c(=O)c3c(c4cc(OC)ccc4n3C)n(CC(=O)N3CCCC3)c2=O)cc1	6%	?	4%	?
O=C(Nc1cc2c(cc1C(=O)c1ccccc1Cl)OCCO2)c1ccccc1	2%[12.3 µM]	-10%	-2%	-12%
CCCn1c(C)nc2c(c1=O)c1nc3ccccc3nc1n2-c1ccccc1	.	-15%	.	-18%
COc1ccc(CCNC(=O)c2cc(-c3ccc(C)cc3)nc3n[nH]c(-c4ccccc4)c23)cc1OC	3%	-3%	13µM*	-22%
O=S1(=O)CC(N2CCCCC2)C1CN1CCCCC1 (stereo unspecified)	.	-2%	-5%	0%
Cc1nn(CCCC(=O)Nc2cc(C(F)(F)F)ccc2Cl)c(=O)c2c1sc1ccccc12	6%	-2%	0%	-24%
COC(=O)CSc1nc(-c2ccccc2)c2c(c1C#N)CCCC2	-3%	?	-7%	-14%
CC(C)c1cccc(-c2csc(C(O)c3cccc(Cl)c3)n2)c1 (stereo unspecified)	.	21µM*	0%	23µM*
NC(=O)c1cccc(-c2ccnc3c2CC(C(=O)NCc2ccccc2)O3)c1 (stereo unspecified)	.	1.3µM*	-8%	0.58µM*
COCCNc1oc(/C=C/c2cccc(OC)c2)nc1S(=O)(=O)c1ccccc1	.	?	4%	?
CN(C)S(=O)(=O)c1cccc(CSCc2cccc(S(=O)(=O)N(C)C)c2)c1	.	2.6µM*	.	5.8µM*
COc1cccc(C=Nc2ccccc2C(=O)Nc2ccccc2)c1O	-1%	0%	22µM*	8%
O=c1c(Br)c(N2CCCC2)cnn1-c1ccccc1	4%	-4%	1%	-3%
Cc1sc(NC(=O)c2ccco2)c(C(c2ccncc2)N2CCOCC2)c1C (stereo unspecified)	6%	?	-1%	-27%
CCC(C(=O)NC(C)(C)C)N(C(=O)Cn1nnc(-c2ccccc2F)n1)c1cccc2c1CCCC2 (stereo unspecified)	3%	18µM*	-2%	?
CCCn1c(=O)[nH]c(=O)c2c1nc(-c1ccc3c(c1)OCCO3)n2CCN1CCOCC1	6%	-11%	32µM*	-1%
CCN(CC)S(=O)(=O)c1ccc(C)c(NC(=S)Nc2cccc(S(=O)(=O)N3CCCCCC3)c2)c1	1%	23µM*	-3%	?
CC(C)NC(=O)C(C)Oc1ccc(S(=O)(=O)NCc2ccc3c(c2)OCO3)cc1 (stereo unspecified)	.	-15%	.	8%
CCN1CCN(C(=O)c2ccc3c(c2)N(Cc2cc(C)ccc2C)C(=O)c2ccccc2S3(=O)=O)CC1	7%	-27%	1%	-3%
O=C(Nc1ccc(F)cc1F)N1CCc2c(sc3c2CCCC3)C1c1ccc(F)cc1 (stereo unspecified)	4%	18µM*	-1%	?
Cc1ccc2c(CC(=O)Nc3ccc(S(=O)(=O)N4CCCCC4)cc3)coc2c1C	4%	15µM*	-5%	13µM*
CC1=C(C(=O)Nc2ccccc2)C(c2coc3ccccc3c2=O)C2=C(CCCC2=O)N1 (stereo unspecified)	4%	-19%	-5%	-17%
CNS(=O)(=O)c1cccc(C(=O)OCC(=O)Nc2ccc3ccccc3c2)c1	.	-3%	.	-7%
SMILES	TDP1 block	DT40 TDP1 no CPT	ClpP mod	DT40 TDP1 CPT
CCOC(=O)c1ccc(N=Cc2cnc(N)nc2N)cc1	.	-20%	-1%	?
CCOC(=O)Cc1csc(NC(=O)/C=C/c2ccc(Cl)cc2)n1	-2%	?	-7%	18µM*
O=[N+]([O-])c1cc(CN2CCCC2)c2cccnc2c1O	3.5µM*	?	-18%	3%
CC1(C)Oc2ccc(C(=O)NC3CCCCC3)cc2N(CC#N)C1=O	.	-21%	.	-19%
Cc1cc(C)c2c(=O)n3c(nc2c1)C(Cc1ccc(O)cc1)NC(=O)c1cc2ccccc2cc1-3 (stereo unspecified)	.	18µM*	-16%	16µM*
Cc1ccc(C2CC(c3cccs3)=NN2C(=O)CSc2nc3ccccc3o2)cc1 (stereo unspecified)	-5%	?	14µM*	15µM*
CNS(=O)(=O)c1ccc(NC(=O)C2c3ccccc3Oc3ccccc32)cc1	3%	-14%	1%	-15%
COc1cc(OC)c(C(=O)Nc2cccc(C(C)=O)c2)cc1OC	5%	?	16µM*	?
Cc1ccc(C)c(OCCOCCn2c(-c3ccc(Br)cc3)nc3ccccc3c2=O)c1C	.	15%	-1%	?
CCCCNc1nc(Oc2ccc(OCC)nn2)nc(N2CCOCC2)n1	7%	?	1%	-20%
O=S1(=O)CC(N2CCCC2)CN1Cc1ccccc1 (stereo unspecified)	.	0%	-1%	-19%
Cn1c2nc3ccccc3c-2nc2ccccc21	.	8.2µM*	-2%	18µM*
CCCCCCN1C[C@H](O)[C@@H](n2cc(C3CC3)nn2)C[C@@H]1c1ccccc1	.	23µM*	-4%	?
Cc1ccc(-n2nc(C)c3c(C)c(CCC(=O)NCCCOC(C)C)c(C)nc32)cc1	.	?	4%	23µM*
CCOc1cccc(C(=O)NC2=NCCS2)c1	.	2%	1%	3%
Cc1cccc(N2CCN(C(=O)CN3C(=O)COc4ccc(S(=O)(=O)N5CCC(C)CC5)cc43)CC2C)c1 (stereo unspecified)	4%	.	-1%	.
CNC(=O)[C@H](C)[C@@H]1C[C@@]1(C)[C@@H](NC(=O)OCc1ccccc1)c1ccccc1	0%	-25%	1%	?
COc1ccc(OCC(O)CN2C(=O)c3ccccc3C2=O)cc1 (stereo unspecified)	.	-7%	1%	0%
Cn1cc(S(=O)(=O)N2CCNCC2)cc1C(N)=O	-4%	-3%	-3%	2%
Cc1nc(C(Cl)(Cl)Cl)nc2[nH]ccc(=O)c12	-1%	16µM*	.	?
COc1cccc(C(=O)Nc2ccc3c(cc2=O)[C@@H](NC(C)=O)CCc2cc(OC)c(OC)c(OC)c2-3)c1	.	2.9µM*	-3%	6.5µM*
